Our source for the outcome and AC50 values is PubChem BioAssay (EPA / NIEHS).

Values joined by “and” are separate entries in the source; they are usually repeats but may differ in a detail not shown here. Equal entries are not always repeated. Results filed as inconclusive are left out. A structure can be active in one record and inactive in another. Active and inactive are the calls of the source. Rule for the calls, unless noted: active = hit-call score of the fitted dose curve at least 0.9, where 1 is the maximum; inactive = score below 0.9.

Test [1] is described as follows: ATG_TAL_CIS: Attagene CIS-FACTORIAL HepG2 Assay for human TAL Basal Promoter (AID 2282966).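 Note: background control endpoint measuring basal TAL promoter reporter mRNA not a specific factor.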 The following applies: HepG2 Attagene cis-factorial TAL promoter reporter; actives raise or lower the signal. Summed up:
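Fluorescence of labelled reporter cDNA fragments, resolved by capillary electrophoresis, gave the readout. Human HepG2 liver cells carried transiently transfected cis-element reporter units and were treated for 24 hours; activity was fitted bidirectionally against DMSO.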

A short description of test [2]: ATG_TGFb_CIS: Attagene CIS-FACTORIAL HepG2 Assay for human Transforming Growth Factor (TGF) (AID 2282967). The following applies: HepG2 Attagene CIS TGFb reporter, mRNA transcription; actives raise or lower the signal. Put shortly: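 Readout: fluorescently labeled reporter cDNA fragments resolved by capillary electrophoresis after RT-PCR. Transfected HepG2 cells dosed for 24 h; endogenous TF activity at TGFB1-linked cis element; gain or loss fitted relative to DMSO.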

For test [3], the target named is Nuclear receptor subfamily 1 group I member 3 (Homo sapiens) (UniProt Q14994). In words: ATG_CAR_TRANS: Attagene TRANS-FACTORIAL HepG2 Assay for human Constitutive Androstane Receptor (CAR) (AID 2282969; active = hit-call score of the fitted dose curve at least 0.9, where 1 is the maximum;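 note: activators raise reporter mRNA above DMSO so AC50 marks induction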). Conditions: HepG2 Attagene TRANS-FACTORIAL CAR reporter. Summed up: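 HepG2 cells transiently transfected with multiplexed GAL4-UAS reporter units expressing chimeric NR-Gal4 proteins; compound exposure 24 h. Reporter mRNA measured by RT-PCR, 6-FAM labelling, HpaI digestion and capillary electrophoresis; gain-of-signal fitted against DMSO baseline.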
Nuclear receptor subfamily 1 group I member 3 (Homo sapiens), sequence (Q14994 whole entry, looked up, the tested form may be a part): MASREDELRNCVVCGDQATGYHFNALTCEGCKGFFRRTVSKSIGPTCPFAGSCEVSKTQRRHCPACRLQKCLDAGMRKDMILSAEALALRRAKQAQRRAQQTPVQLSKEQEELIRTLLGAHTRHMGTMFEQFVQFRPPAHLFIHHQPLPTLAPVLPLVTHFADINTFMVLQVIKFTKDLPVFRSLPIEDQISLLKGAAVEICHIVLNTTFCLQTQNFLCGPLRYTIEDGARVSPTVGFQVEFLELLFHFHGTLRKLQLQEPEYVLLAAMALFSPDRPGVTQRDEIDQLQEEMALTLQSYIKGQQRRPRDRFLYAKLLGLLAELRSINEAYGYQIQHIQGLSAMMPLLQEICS

Test [4] concerns the target X-box-binding protein 1 (Homo sapiens) (UniProt P17861). In words: ATG_Xbp1_CIS: Attagene CIS-FACTORIAL HepG2 Assay for human X-box Binding Protein 1 (XBP1) (AID 2282972). Conditions: HepG2 XBP1 cis-element reporter, Attagene multiplex; actives raise or lower the signal. Summed up:
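HepG2 cells transiently transfected with multiple cis-element reporter units report endogenous TF activity; 24 h exposure, then reporter mRNA measured by RT-PCR, 6-FAM labelling, HpaI digestion and capillary electrophoresis. Bidirectional fitting versus DMSO.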

The nature of test [5]: ATG_M_19_TRANS: Attagene TRANS-FACTORIAL HepG2 Assay for M19 Transcription Factor (Internal Marker) (AID 2282974; active = hit-call score of the fitted dose curve at least 0.9, where 1 is the maximum). Conditions: HepG2 Attagene TRANS-FACTORIAL M19 internal marker reporter. Put shortly: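 24 h chemical exposure of transiently transfected HepG2 (MRTU library). RNA → oligo(dT) RT → PCR → 6-FAM labelling → HpaI cut → CE fluorescence. Positive-direction fit vs DMSO baseline; background internal-marker readout.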

In test [6] the target is Estrogen-related receptor gamma (Homo sapiens) (UniProt P62508). The experiment in a line: ATG_ERRg_TRANS: Attagene TRANS-FACTORIAL HepG2 Assay for human Estrogen-Related Receptor gamma (ERRg) (AID 2282977; active = hit-call score of the fitted dose curve at least 0.9, where 1 is the maximum;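 note: hits increase reporter signal over DMSO so potencies reflect activators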). The following applies: HepG2 Attagene TRANS reporter, ERRg transactivation. Put shortly: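 HepG2 cells transiently transfected with multiplexed GAL4-UAS reporter units driven by chimeric NR-Gal4 proteins; 24 h exposure. Reporter mRNA quantified by RT-PCR, fluorescent labelling, HpaI digestion and capillary electrophoresis; gain of signal vs DMSO.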

Test [7] has as its target Glucocorticoid receptor (Homo sapiens) (UniProt P04150). The experiment in a line: ATG_GR_TRANS: Attagene TRANS-FACTORIAL HepG2 Assay for human Glucocorticoid Receptor (GR) (AID 2282978; active = hit-call score of the fitted dose curve at least 0.9, where 1 is the maximum;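 note: activators score as hits since higher reporter transcript over DMSO is fitted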). Conditions: HepG2 Attagene TRANS GR reporter, mRNA transcription. Put shortly:
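Transient MRTU transfection of HepG2 (GAL4-UAS reporters, exogenous NR-GAL4 chimeras), 24 h dosing. Readout: reporter transcript via RT-PCR + capillary electrophoresis fluorescence. Positive direction vs DMSO baseline.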

Test [8] has as its target Bile acid receptor (Homo sapiens) (UniProt Q96RI1). The experiment in a line: ATG_FXR_TRANS: Attagene TRANS-FACTORIAL HepG2 Assay for Farnesoid X Receptor (FXR) (AID 2282979; active = hit-call score of the fitted dose curve at least 0.9, where 1 is the maximum;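 note: hits raise reporter mRNA above DMSO so AC50 marks FXR activation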). Conditions: HepG2 Attagene TRANS FXR-GAL4 reporter transcription. Summed up:
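Transient transfection of HepG2 with multiplexed GAL4-UAS reporter units; exogenous FXR-GAL4 chimera. Dose 24 h → TriZol RNA → oligo(dT) RT → PCR, 6-FAM primer extension, HpaI cut → CE. Gain vs DMSO.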

The target in test [9] is Oxysterols receptor LXR-alpha (Homo sapiens) (UniProt Q13133). In words: ATG_LXRa_TRANS: Attagene TRANS-FACTORIAL HepG2 Assay for human Liver X Receptor alpha (LXRa) (AID 2282980; active = hit-call score of the fitted dose curve at least 0.9, where 1 is the maximum). The following applies: HepG2 Attagene TRANS reporter, LXRa transactivation. Put shortly:
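Transfect HepG2 with GAL4-UAS multiplex reporter constructs (TRANS format, chimeric receptor-GAL4); treat 24 h; extract RNA, reverse-transcribe, PCR-amplify, FAM-label, HpaI-digest; resolve fragments by capillary electrophoresis. Upward response vs DMSO.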

Test [10] has as its target Oxysterols receptor LXR-beta (Homo sapiens) (UniProt P55055). In words: ATG_LXRb_TRANS: Attagene TRANS-FACTORIAL HepG2 Assay for human Liver X Receptor beta (LXRb) (AID 2282981; active = hit-call score of the fitted dose curve at least 0.9, where 1 is the maximum). The following applies: HepG2 Attagene TRANS GAL4-LXRb reporter, mRNA. Summed up:
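In this TRANS format, exogenous chimeric NR-Gal4 protein activity, not endogenous factors, drives reporter expression in transfected human HepG2 cells. Exposure lasted 24 h; reporter mRNA was read by fluorescent capillary electrophoresis.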

Test [11] deals with Nuclear receptor subfamily 4 group A member 2 (Homo sapiens) (UniProt P43354). The experiment in a line: ATG_NURR1_TRANS: Attagene TRANS-FACTORIAL HepG2 Assay for human Nuclear Receptor Related Protein 1 (NURR1) (AID 2282985; active = hit-call score of the fitted dose curve at least 0.9, where 1 is the maximum). The following applies: HepG2 Attagene TRANS reporter, mRNA readout. Put shortly:
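After 24 h chemical dosing, total RNA from transiently transfected HepG2 cells was reverse-transcribed and reporter cDNA PCR-amplified, FAM-labelled and analysed by capillary electrophoresis. Activity fitted in positive direction, DMSO as negative control.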

The target in test [12] is Transcriptional activator Myb (Homo sapiens) (UniProt P10242). In words: ATG_Myb_CIS: Attagene CIS-FACTORIAL HepG2 Assay for human Myeloblastosis (Myb) Proto-Oncogene Transcription Factor (AID 2282986). The following applies: HepG2 Attagene CIS-FACTORIAL Myb reporter transcription; actives raise or lower the signal. Summed up: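 HepG2, transient MRTU transfection (cis-element promoters, endogenous TF activity), 24 h compound exposure. Readout: reporter mRNA via RT-PCR, 6-FAM labeling, HpaI digest, capillary electrophoresis. Gain/loss fit vs DMSO.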
Transcriptional activator Myb (Homo sapiens), sequence (P10242 whole entry, looked up): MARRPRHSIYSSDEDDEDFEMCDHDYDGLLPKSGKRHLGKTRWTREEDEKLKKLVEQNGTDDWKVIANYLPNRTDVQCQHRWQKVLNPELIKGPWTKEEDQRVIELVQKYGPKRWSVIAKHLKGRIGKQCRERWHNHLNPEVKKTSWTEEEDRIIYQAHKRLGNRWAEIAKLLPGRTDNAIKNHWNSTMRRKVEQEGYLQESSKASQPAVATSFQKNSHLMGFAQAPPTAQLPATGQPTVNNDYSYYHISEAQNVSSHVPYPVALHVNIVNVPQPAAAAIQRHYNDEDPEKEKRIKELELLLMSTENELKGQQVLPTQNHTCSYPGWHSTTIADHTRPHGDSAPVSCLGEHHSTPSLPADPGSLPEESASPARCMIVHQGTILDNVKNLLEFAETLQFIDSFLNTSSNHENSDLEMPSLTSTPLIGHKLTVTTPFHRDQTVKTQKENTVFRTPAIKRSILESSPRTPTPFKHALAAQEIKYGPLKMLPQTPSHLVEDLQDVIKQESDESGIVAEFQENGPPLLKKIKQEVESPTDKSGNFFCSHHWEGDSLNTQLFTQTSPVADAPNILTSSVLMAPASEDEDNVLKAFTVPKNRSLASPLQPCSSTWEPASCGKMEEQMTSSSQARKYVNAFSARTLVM

The target in test [13] is Nuclear respiratory factor 1 (Homo sapiens) (UniProt Q16656). In words: ATG_NRF1_CIS: Attagene CIS-FACTORIAL HepG2 Assay for human Nuclear Respiratory Factor 1 (NRF1) Orphan Gene (AID 2282987). Conditions: HepG2 NRF1 cis-element reporter, Attagene multiplex; actives raise or lower the signal. Put shortly:
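Endogenous NRF1-driven reporter transcription measured in transiently transfected human HepG2 liver cells. Readout: reporter mRNA by RT-PCR and capillary electrophoresis with fluorescence detection, 24 h post-dosing. Gain or loss of signal fitted relative to DMSO baseline.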

The nature of test [14]: ATG_NFI_CIS: Attagene CIS-FACTORIAL HepG2 Assay for human Nuclear Factor I (NFI) (AID 2282989). Conditions: HepG2 cis-regulatory reporter, NFI response element transcription; actives raise or lower the signal. Put shortly:
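Read-out: reporter mRNA via RT-PCR plus capillary electrophoresis with fluorescence detection. Transiently transfected HepG2 (endogenous TF activity on cis promoters), 24 h compound exposure; gain or loss of signal fitted against DMSO.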

The target of test [15] is Myc proto-oncogene protein (Homo sapiens) (UniProt P01106). In words: ATG_Myc_CIS: Attagene CIS-FACTORIAL HepG2 Assay for human Myelocytomatosis (Myc) Proto-Oncogene Transcription Factor (AID 2282990). The following applies: HepG2, Attagene cis-reporter transcription factor activity; actives raise or lower the signal. Summed up: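 HepG2 cells transiently transfected with multiple cis-promoter-driven reporter transcription units, so endogenous TF activity is read. After 24 h compound exposure, reporter mRNA was quantified by RT-PCR, 6-FAM labelling, HpaI digestion and capillary electrophoresis; bidirectional fit versus DMSO.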
Myc proto-oncogene protein (Homo sapiens), sequence (P01106 whole entry, looked up): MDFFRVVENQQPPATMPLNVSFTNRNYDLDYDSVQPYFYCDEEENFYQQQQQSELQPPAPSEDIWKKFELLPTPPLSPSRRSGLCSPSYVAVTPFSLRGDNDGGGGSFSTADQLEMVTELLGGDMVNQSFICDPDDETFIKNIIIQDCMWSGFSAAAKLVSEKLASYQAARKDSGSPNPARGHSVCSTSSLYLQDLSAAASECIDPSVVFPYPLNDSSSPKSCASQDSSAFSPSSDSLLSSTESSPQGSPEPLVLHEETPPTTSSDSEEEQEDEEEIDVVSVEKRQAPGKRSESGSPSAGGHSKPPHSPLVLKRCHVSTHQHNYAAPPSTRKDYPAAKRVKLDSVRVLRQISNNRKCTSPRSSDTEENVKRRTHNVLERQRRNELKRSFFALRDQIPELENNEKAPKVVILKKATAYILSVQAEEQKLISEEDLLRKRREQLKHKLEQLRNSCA

Test [16] has as its target Estrogen receptor (Homo sapiens) (UniProt P03372). The experiment in a line: ATG_ERa_TRANS: Attagene TRANS-FACTORIAL HepG2 Assay for human Estrogen Receptor alpha (ERa) (AID 2282970; active = hit-call score of the fitted dose curve at least 0.9, where 1 is the maximum). Conditions: HepG2 Attagene TRANS ERa GAL4 reporter, mRNA. Summed up: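 Human liver HepG2, transient transfection of multiple GAL4-UAS reporter units; TRANS format (exogenous NR-Gal4 chimera). 24 h dosing. Readout: reporter mRNA, RT-PCR, 6-FAM primer extension, HpaI digest, capillary electrophoresis. Positive direction vs DMSO.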

Test [17] has as its target Hepatocyte nuclear factor 4-alpha (Homo sapiens) (UniProt P41235). In words: ATG_HNF4a_TRANS: Attagene TRANS-FACTORIAL HepG2 Assay for human Hepatocyte Nuclear Factor 4 alpha (HNF4a) (AID 2282982; active = hit-call score of the fitted dose curve at least 0.9, where 1 is the maximum). Conditions: HepG2 HNF4a transactivation reporter, mRNA readout. Summed up: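 Cells used were human HepG2, transiently carrying GAL4-UAS reporter units read out against exogenous NR-GAL4 chimeras. Reporter transcript levels after 24 h dosing were quantified by fluorescent RT-PCR and capillary electrophoresis.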

The nature of test [18]: ATG_M_06_TRANS: Attagene TRANS-FACTORIAL HepG2 Assay for M06 Transcription Factor (Internal Marker) (AID 2282983; active = hit-call score of the fitted dose curve at least 0.9, where 1 is the maximum). Conditions: HepG2 Attagene TRANS M06 internal marker reporter. Put shortly: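 Transfect HepG2 with MRTUs → dose compounds 24 h → isolate RNA, oligo(dT) RT → PCR with reporter primers → 6-FAM primer extension → HpaI digest → CE fragment analysis. Positive direction vs DMSO.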

The nature of test [19]: ATG_VDRE_CIS: Attagene CIS-FACTORIAL HepG2 Assay for human Vitamin D Receptor Element (VDRE) (AID 2282968). Conditions: HepG2 VDRE cis-reporter transcription, actives raise or lower the signal. Put shortly: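 RT-PCR/CE readout of reporter mRNA; HepG2, transient transfection, 24 h dosing; DMSO baseline; bidirectional analysis.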
Test [20] can be described thus: ATG_M_32_TRANS: Attagene TRANS-FACTORIAL HepG2 Assay for M32 Transcription Factor (Internal Marker) (AID 2282984; active = hit-call score of the fitted dose curve at least 0.9, where 1 is the maximum;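 note: transcript level of a background control reporter unit measured by RT-PCR and capillary electrophoresis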). The following applies: HepG2 Attagene TRANS M32 internal marker reporter. Summed up: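 Human hepatoma HepG2, transient MRTU transfection, 24 h treatment. RNA → RT-PCR → fluorescent primer extension → HpaI digest (2 h, 37 C) → CE. Positive-direction fit vs DMSO.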

Hepatocyte nuclear factor 4-alpha (Homo sapiens), sequence (P41235 whole entry, looked up, the tested form may be a part): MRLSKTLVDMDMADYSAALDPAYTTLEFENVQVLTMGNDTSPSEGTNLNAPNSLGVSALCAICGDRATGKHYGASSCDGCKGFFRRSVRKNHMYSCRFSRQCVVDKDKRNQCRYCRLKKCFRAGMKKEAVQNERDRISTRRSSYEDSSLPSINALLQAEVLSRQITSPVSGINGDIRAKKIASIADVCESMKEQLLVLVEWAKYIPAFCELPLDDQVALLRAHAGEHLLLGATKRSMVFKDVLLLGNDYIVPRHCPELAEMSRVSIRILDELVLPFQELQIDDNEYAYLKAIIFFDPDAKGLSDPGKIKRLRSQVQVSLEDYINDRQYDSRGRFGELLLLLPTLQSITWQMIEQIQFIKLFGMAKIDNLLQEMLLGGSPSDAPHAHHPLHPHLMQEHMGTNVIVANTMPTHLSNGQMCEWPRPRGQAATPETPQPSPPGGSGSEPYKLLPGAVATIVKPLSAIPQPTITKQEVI
X-box-binding protein 1 (Homo sapiens), sequence (P17861 whole entry, looked up): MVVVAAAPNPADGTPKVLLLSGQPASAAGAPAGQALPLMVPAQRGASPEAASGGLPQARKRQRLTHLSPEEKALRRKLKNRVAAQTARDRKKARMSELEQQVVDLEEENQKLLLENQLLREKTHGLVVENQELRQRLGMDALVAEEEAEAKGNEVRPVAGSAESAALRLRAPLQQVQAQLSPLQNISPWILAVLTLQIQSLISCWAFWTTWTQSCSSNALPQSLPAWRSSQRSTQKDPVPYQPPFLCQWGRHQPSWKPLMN
Nuclear respiratory factor 1 (Homo sapiens), sequence (Q16656 whole entry, looked up): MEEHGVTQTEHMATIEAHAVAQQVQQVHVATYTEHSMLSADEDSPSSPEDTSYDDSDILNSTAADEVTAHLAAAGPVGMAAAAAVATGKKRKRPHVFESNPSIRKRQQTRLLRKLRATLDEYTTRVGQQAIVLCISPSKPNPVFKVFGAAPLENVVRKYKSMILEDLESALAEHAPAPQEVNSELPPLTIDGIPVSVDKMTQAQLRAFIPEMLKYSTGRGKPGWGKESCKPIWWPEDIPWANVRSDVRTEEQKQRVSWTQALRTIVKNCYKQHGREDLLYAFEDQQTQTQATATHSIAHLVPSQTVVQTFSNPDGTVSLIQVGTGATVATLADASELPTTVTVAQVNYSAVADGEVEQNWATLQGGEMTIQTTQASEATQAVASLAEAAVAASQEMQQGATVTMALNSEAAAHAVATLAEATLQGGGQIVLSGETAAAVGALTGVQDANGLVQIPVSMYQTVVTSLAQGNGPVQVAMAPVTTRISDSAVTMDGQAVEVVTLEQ
Nuclear receptor subfamily 4 group A member 2 (Homo sapiens), sequence (P43354 whole entry, looked up): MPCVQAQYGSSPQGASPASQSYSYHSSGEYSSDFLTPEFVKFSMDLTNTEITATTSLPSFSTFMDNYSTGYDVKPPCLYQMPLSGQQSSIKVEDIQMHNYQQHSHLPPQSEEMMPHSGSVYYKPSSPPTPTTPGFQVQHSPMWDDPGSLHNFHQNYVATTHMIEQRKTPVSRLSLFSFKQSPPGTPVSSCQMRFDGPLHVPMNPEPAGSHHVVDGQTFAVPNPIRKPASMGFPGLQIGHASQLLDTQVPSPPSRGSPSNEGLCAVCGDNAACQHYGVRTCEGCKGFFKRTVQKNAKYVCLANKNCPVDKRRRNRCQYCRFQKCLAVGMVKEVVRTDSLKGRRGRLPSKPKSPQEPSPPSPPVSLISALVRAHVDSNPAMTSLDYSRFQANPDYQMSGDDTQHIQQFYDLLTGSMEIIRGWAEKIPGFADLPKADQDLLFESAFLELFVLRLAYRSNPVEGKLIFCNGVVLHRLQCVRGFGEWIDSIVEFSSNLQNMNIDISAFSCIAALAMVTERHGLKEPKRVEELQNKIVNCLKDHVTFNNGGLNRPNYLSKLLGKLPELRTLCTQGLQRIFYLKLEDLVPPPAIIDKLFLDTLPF
Oxysterols receptor LXR-alpha (Homo sapiens), sequence (Q13133 whole entry, looked up, the tested form may be a part): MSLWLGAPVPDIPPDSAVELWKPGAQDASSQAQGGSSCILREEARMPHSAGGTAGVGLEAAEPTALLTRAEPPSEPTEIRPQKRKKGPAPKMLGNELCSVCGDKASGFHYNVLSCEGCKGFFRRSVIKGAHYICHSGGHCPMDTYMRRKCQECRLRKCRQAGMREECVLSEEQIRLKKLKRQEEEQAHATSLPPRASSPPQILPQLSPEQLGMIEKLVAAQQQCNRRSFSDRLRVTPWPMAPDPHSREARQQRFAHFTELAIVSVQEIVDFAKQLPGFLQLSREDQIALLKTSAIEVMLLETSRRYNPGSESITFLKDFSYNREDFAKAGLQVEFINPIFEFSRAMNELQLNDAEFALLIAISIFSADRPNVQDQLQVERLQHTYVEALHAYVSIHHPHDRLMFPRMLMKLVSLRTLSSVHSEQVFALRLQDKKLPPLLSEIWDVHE
Oxysterols receptor LXR-beta (Homo sapiens), sequence (P55055 whole entry, looked up, the tested form may be a part): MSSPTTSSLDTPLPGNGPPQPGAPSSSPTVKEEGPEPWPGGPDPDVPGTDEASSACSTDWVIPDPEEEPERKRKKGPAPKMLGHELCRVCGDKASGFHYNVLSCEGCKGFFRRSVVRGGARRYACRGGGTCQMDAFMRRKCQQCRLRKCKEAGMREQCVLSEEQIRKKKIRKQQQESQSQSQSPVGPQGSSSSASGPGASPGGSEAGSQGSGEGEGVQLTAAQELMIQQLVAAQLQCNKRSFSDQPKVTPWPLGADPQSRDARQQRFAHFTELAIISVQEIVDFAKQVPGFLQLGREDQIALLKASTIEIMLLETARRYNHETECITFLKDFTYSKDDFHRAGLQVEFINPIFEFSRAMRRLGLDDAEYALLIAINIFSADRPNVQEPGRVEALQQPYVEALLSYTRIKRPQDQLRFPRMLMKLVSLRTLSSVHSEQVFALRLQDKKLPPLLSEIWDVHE
Glucocorticoid receptor (Homo sapiens), sequence (P04150 whole entry, looked up, the tested form may be a part): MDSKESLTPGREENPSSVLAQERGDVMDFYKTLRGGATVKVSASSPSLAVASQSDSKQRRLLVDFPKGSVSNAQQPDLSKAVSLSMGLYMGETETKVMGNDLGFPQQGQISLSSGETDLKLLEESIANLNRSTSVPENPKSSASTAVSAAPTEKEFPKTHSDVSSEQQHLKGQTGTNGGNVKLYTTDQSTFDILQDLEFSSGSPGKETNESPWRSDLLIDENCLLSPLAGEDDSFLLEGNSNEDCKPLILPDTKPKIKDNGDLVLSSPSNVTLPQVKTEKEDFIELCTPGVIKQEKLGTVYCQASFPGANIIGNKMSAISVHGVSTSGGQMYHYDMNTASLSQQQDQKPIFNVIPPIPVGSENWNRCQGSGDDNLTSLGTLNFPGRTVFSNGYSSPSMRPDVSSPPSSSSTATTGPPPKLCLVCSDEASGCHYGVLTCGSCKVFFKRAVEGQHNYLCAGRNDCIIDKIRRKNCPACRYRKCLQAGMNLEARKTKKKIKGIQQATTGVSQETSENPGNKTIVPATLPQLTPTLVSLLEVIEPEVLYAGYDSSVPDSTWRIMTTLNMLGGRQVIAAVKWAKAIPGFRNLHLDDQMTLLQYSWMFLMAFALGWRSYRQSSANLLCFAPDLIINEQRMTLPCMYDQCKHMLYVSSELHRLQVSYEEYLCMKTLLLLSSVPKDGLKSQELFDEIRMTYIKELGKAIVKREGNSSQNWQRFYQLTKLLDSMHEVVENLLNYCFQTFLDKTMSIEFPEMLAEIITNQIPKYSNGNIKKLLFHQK

As for `CC(=O)S[C@H](C(=O)N[C@H]1Cc2ccccc2[C@H]2CCC[C@@H](C(=O)O)N2C1=O)C(C)C`, the result in test [1], in [2], in test [3], in test [4], in test [5] and in [6] was inactive. For the same compound, the compound was classed as inactive in test [7], in [8], in test [9], in [10], in test [11] and in test [12]. The compound was classed as inactive in test [13], in test [14] and in test [15].

Regarding `Nc1nc(=S)c2[nH]cnc2[nH]1`, the call in test [1], in test [2], in test [3], in test [16], in test [4] and in test [9] was inactive. In addition, the compound was called inactive in [10], in test [17], in [18], in test [11], in test [12] and in test [13]. Also, the compound was classed as inactive in test [14] and in [15].

Turning to `CCCC[C@H]1CN(CC2CCOCC2)C(=O)OC12CCN(C1(C)CCN(C(=O)c3c(C)ncnc3C)CC1)CC2`, the result in [2], in test [19], in test [3], in test [4], in test [5] and in [9] was inactive. In addition, the compound was classed as inactive in test [10], in [20], in test [11], in test [12], in test [13] and in test [14]. In test [15], the compound was called inactive.

On to `O=C1NC(=O)C(c2ccccc2)(c2ccccc2)N1`, for which the outcome in test [1], in [2], in test [4], in test [7], in test [17] and in [18] was inactive. Moreover, the compound was classed as inactive in test [20], in test [11], in [12], in test [13], in test [14] and in [15].

`CC(=O)O[C@]1(C(C)=O)CC[C@H]2[C@@H]3C=C(Cl)C4=CC(=O)[C@@H]5C[C@@H]5[C@]4(C)[C@H]3CC[C@@]21C`: the outcome in test [2], in [19], in test [4], in test [5], in test [9] and in [10] was inactive. Also, the result in [17], in [18], in test [20], in test [11], in [12] and in [13] was inactive. In addition, the compound was classed as inactive in test [14] and in [15]. The AC50 (in general, the midpoint of the concentration-response curve, whichever way the signal moves) was 24.1 µM (active) in [19]; 45.5 µM (active) and 51.8 µM (active) and 43 µM (active) in [4]; 50.8 µM (active) in [12]; 26.8 µM (active) in test [13]; 164 µM (active) in [15].
